Our source for the growth values is PubChem BioAssay (NCI).

This is part of a sample that, as a whole, favours compounds with a hit. Of some 83,000 tested, about 20% had one in any assay.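 Growth was measured after 48 h exposure to one concentration of compound in 96-well plates. Values under 10 count as active.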 Values without a mark were called inactive. Active and inactive are the calls of the source.

For the experiment, the system named is MDA-MB-468 breast. Kind of experiment: NCI-60 one-dose screen, 48 h (100 = growth as untreated, 0 = no growth, -100 = all killed). The note with it: 10 µM unless noted.
With `O=C(NNc1nc2cc(F)cc(F)c2n2cccc12)c1cnccn1`, the growth is -10.9% (active).

Turning to `COc1cc(OC)cc(-c2ccc(-c3ccc(C(=N)N)cc3)s2)c1`, the growth is -81.3% (active).

Turning to `COc1ccc(C(=O)C2C(c3ccc(OC)cc3)CN(C)C23C(=O)Nc2ccccc23)cc1` (centres undefined), the growth was 95.4%.

Regarding `Cc1cc2nc(CC(=O)c3ccccc3)c(=O)[nH]c2cc1C`, the growth is 103%.

For `COc1cc(/C(C)=C(\c2ccc(Cl)cc2)c2ccc(OCCN3CCCC3)cc2)ccc1F`, the growth is 57.3%.

As for `N#Cc1c(N)nc2c(C#N)c(NC(=O)c3ccccc3)nn2c1-c1ccccc1`, the growth is 94.1%.

With `O=C1OC(c2ccc(-c3ccccc3)cc2)=C/C1=C/c1cccs1`, the growth is -47.5% (active).

As for `NS(=O)(=O)c1ccc(CCN2C(=O)c3cc(Cl)c(Cl)cc3C2=O)cc1`, the growth is 119%.

On to `COc1cc(C(=O)c2cnc(-c3cccc4[nH]ccc34)[nH]2)cc(OC)c1OC`, for which the growth is -2.51% (active).

As to `CCOC(=O)c1c(C)nc2ccccc2c1/C=C/c1ccc(OC)cc1`, the growth was 20.6%.

As for `CCN(CC)CCNCC(O)Cc1ccc(OC)cc1` (centres undefined), the growth is 105%.

In the case of `O=C1c2c(c3c4cc(F)ccc4oc3c3[nH]c4ccccc4c23)C(=O)N1O`, the growth was -5.83% (active).

On to `NC(N)=Nc1ccc(Oc2ccc(Nc3ccc(Cl)c(C(F)(F)F)c3)cc2)cc1`, for which the growth is 22.2%.

For `C[C@H](CCC[C@H](C)OS(=O)(=O)c1ccccc1)OS(=O)(=O)c1ccccc1`, the growth was 110%.

For the molecule `CCOC(=O)C1=C(C)n2nc(CC#N)c(C#N)c2NC1c1ccc(CC)cc1` (centres undefined), the growth is 114%.

Take `COc1ccc(N(C)c2nc(N)nc3sc4c(c23)CCCC4)cc1`: the growth was 19.4%.

In the case of `Cn1cc(-c2csc(-c3cn(CCCN4CCOCC4)c4ccccc34)n2)c2cccnc21`, the growth was 65.1%.

For the molecule `O=Cc1cc2ccccc2nc1Oc1ccc(C(F)(F)F)cc1`, the growth is 90.7%.

Consider `NS(=O)(=O)c1ccc(CCn2c(SCC(=O)N/N=C/c3ccccc3O)nc3ccccc3c2=O)cc1`, for which the growth is 59.1%.

As to `CC(C)c1ccc(Cc2cnc(NC(=O)c3cc(Br)cs3)s2)cc1`, the growth is -4.52% (active).

Regarding `CC(NC(=O)Oc1cccc2ccccc12)c1ccccc1` (centres undefined), the growth was 107%.

For the molecule `COc1ccc(C(=O)c2cc(OC)c(OC)c(OC)c2)cc1O`, the growth was -14.4% (active).

For the molecule `CCn1c(=O)c(C(=O)NCCCO)c(O)c2ccccc21`, the growth was 112%.

As for `COc1cc2cc(Oc3ccc(NC(=O)c4ccc(Cl)c(C(F)(F)F)c4)cc3)c(C)nc2cc1OC`, the growth was 6.44% (active).
